D1 antag = antagonists of human D1 dopamine receptor; HEK293 TREx D1 cells, calcium flux, dopamine EC80; stronger effect = lower value; activity change, negative = inhibition, % at 10 µM; P21728; actives 3.2% (n = 360,000); in the data active = activity change below about -30%; also: % is scaled to controls: 0 for no effect and ±100 for the full control effect
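HEK293 T-REx cells expressing inducible, force-coupled D1 receptor; no-wash Ca dye, 30–90 min RT. Cmpd → 180 s read at 1 Hz → EC80 DA → 180 s read.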
D1 agonist = agonists of human D1 dopamine receptor. P21728. HEK293 T-REx D1 cells, calcium flux, agonist mode. actives 1% (n = 360,000). activation, % at 2 µM; in the data active = activation above about 30%; also: 0% is about no effect
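Tetracycline-induced HEK293 TREx D1 cells, force-coupled to calcium signalling, were dye-loaded with a no-wash calcium kit. Compound was pin-added after a 10 s baseline. Fluorescence was read kinetically at 1 cycle/s for 180 s, with calcium rises flagged as agonism.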
BCR signal inh = blocks chronic active B-cell receptor signaling | ABC-DLBCL IkBa-CBG/CBR reporter, luminescence ratio, 4 h | Potency, µM (highest dose often 46.1 µM), without a hit: at the highest dose activity change, negative = inhibition, usual class: inhibitors | actives 0.05% (n = 340,000) | AID 493014; active = well fitted inhibition curve with a large enough effect in the signal ratio, with a control signal flat, not every such curve was filed as active; inconclusive = small, poorly fitted or top-dose-only effect, or effect the other way, or a change in a side signal; the % refers to the signal ratio;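 also: potency is read from the fitted curve at half-maximal effect; plate controls were basal doxycycline-induced cells for no effect and cells given 10 µM MG132 for full effect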
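Concentration-response series (up to 46 uM) were applied to TMD8 dual-reporter cells for 4 h at 37C with doxycycline. Green/red ratio, after filter-overlap correction, defined %Activity; red signal alone was normalised to basal cells and zero luminescence.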
D3 antag = antagonists of human D3 dopamine receptor | D3R cells, DiscoveRx beta-arrestin luminescence, antagonist mode; stronger effect = lower value | actives 2.5% (n = 360,000) | max response, negative = inhibition, % | P35462 | AID 652054; in the data active = max response below about -50%; inconclusive = no clear call, values can overlap the other calls; also: % is scaled to controls: 0 for no effect and ±100 for the full control effect
Target sequence (P35462 whole entry, looked up): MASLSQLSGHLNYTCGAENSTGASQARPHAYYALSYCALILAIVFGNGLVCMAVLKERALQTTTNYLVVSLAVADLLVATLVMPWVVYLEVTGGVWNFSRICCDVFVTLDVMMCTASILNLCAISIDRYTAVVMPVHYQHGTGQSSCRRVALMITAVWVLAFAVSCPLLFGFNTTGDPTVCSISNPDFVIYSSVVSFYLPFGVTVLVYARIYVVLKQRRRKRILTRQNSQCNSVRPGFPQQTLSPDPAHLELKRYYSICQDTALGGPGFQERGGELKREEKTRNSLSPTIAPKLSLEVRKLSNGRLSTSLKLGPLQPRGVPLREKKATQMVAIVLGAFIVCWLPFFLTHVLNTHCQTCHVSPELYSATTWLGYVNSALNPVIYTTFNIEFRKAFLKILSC
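Cells plated overnight at 1500 cells/well, then exposed to library compounds with dopamine controls for 90 minutes at 37 degrees C. DiscoveRx reagent added for 30–60 minutes at room temperature; luminescence read, quantitative HTS format.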
DRD3 agonist = agonists of human D3 dopamine receptor; P35462; D3R DiscoveRx beta-arrestin cells, luminescence, 90 min; max activation, %; actives 0.58% (n = 410,000); AID 652048; in the data active = max activation above about 30%; also: 0% is about no effect
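Cells at 1500/well, incubated overnight, then treated with pinned compounds (dopamine as control) for 90 min at 37 degrees C. DiscoveRx reagent added for 30 - 60 minutes at room temperature; luminescence read.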
D1 PAM = human D1 dopamine receptor positive modulation. P21728. HEK293 TREx D1 cells, calcium flux, dopamine EC20 potentiation. potentiation, % at 10 µM. actives 0.036% (n = 360,000); in the data active = potentiation above about 30%; also: 0% is about no effect
Active calls of the source: *; ? = inconclusive; . = no result shown; ! = a repeat was not active. A selection: hits, their analogues and other compounds. The true share with any hit is near 6%.

SMILES	D1 antag	D1 agonist	BCR signal inh	D3 antag	DRD3 agonist	D1 PAM
Cc1oc2ncnc(N3CCCCC3)c2c1C(=O)NCC1CCN(Cc2ccc(F)cc2)CC1	-4	0	.	.	-24	-2
COc1ccc(Cl)cc1C(=O)NNC(=S)NC(=O)c1ccc(F)c(F)c1	6	171*	0%	-13	-13	-2
COc1ccc(/C=N/NC(=O)CCn2c3ccccc3c3ccccc32)cc1OC	0	11	-3%	0	-2	3
CC(=O)Nc1ccc(NC(=O)C(C)OC(=O)c2ccc(N(C)C)cc2)cc1 (stereo not given)	-16	5	-10%	-17	-10	.
COc1ccc(N(Cc2cccs2)C(=O)COc2ccc(C(C)C)cc2)cc1	-18	22	.	.	-10	-1
C[C@H](CO)N1C[C@H](C)[C@H](CN(C)S(=O)(=O)c2cccs2)Oc2ncc(-c3cc4ccccc4o3)cc2C1=O	.	.	.	0	-7	.
NS(=O)(=O)c1ccc(NNC(=O)c2ccc(Br)o2)c([N+](=O)[O-])c1	.	.	2%	-65*	-17	.
C=CCn1c(SCC(=O)Nc2ccc(O)cc2)nc2sc(CC)cc2c1=O	-31*	0	?	22	4	-2
CCOC(=O)N1CCC(Nc2c(Nc3cccc(CC)c3)c(=O)c2=O)CC1	-3	0	-5%	-62*	-33	6
CC(=O)Nc1cc(-c2ccc(C(=O)N3CCOCC3)cc2)cn2c(-c3cccc(C(C)=O)c3)cnc12	.	.	.	54	4	.
COC(=O)c1ccc(CSc2nc3c([nH]c4ccccc43)c(=O)n2-c2ccc(Cl)cc2)o1	10	5	.	.	1	-6
Cc1ccc(OCCNCC(O)COc2ccccc2)cc1 (stereo not given)	3	24	-2%	-83*	-15	5
COc1ccc(-n2nc3c(N4CCCC(C(=O)NCc5cccc(F)c5)C4)nnc(C)c3c2C)cc1 (stereo not given)	6	5	.	.	17	-1
O=C(Nc1ccc2c(c1)oc1ccccc12)c1ccncc1	-24	5	?	-9	-2	-3
COc1ccccc1CNC(=O)c1ccc(CSc2nc3ccncc3n2Cc2ccccc2C)cc1	-14	8	.	.	-23	-4
CCOc1ccc(OCC(=O)Nc2ccc(S(N)(=O)=O)cc2)cc1	-34*	2	-7%	13	0	-5
C=CCN1C(=O)/C(=C/c2ccc(OC(C)=O)c(OCC)c2[N+](=O)[O-])SC1=S	-31*	30	?	-22	7	-7
Oc1ccc(-c2c(-c3ccsc3)sc3ccccc23)cc1	4	1	?	39	36*	0
Cc1c(C(=O)Nc2ccc(F)cc2)oc2ccc(S(=O)(=O)N3CC(C)CC(C)C3)cc12 (stereo not given)	-14	13	-2%	-62*	-4	-7
O=C(CCC(=O)c1ccc(F)cc1)NCC1(N2CCCCC2)CCCCC1	-5	1	-9%	-88*	-12	0
O=c1c2oc3ccccc3c2n(Cc2ccc(Cl)cc2)c(=O)n1Cc1ccc2c(c1)OCO2	3	2	.	.	2	-5
CCOc1cc(C(=O)Nc2ccc(F)cc2)cc(Br)c1OC	-53*	10	?	-24	-11	-1
CCOC(=O)c1ccc2c(c1)nc(SCC(=O)N1CCCCC1)n2CC	2	1	2%	0	-8	-3
COc1ccc2[nH]c(S(=O)Cc3ncc(C)c(OC)c3C)nc2n1 (stereo not given)	.	.	.	.	2	.
O=C(O)CO.[NH2-].[NH2-].[Pt+2]	.	.	.	.	7	.
SMILES	D1 antag	D1 agonist	BCR signal inh	D3 antag	DRD3 agonist	D1 PAM
COc1ccc(CC(=O)NNC2=Nc3cccc4cccc2c34)cc1OC	-1	0	4%	?	-20	10
C=CCN(c1ccccc1)S(=O)(=O)c1cccc(C(=O)NC2CCN(Cc3ccccc3)CC2)c1	-37*	3	-7%	-79*	-27	1
Cc1ccc(CNc2ncnc3onc(C)c23)cc1	-18	21	.	.	-11	-9
CN1CCN(S(=O)(=O)c2cccc(C(=O)N(C)CC(=O)Nc3ccc(F)c(F)c3F)c2)CC1	11	179*	-1%	-2	4	-9
CCOC(=O)c1[nH]c(Cc2[nH]c(C(=O)OCC)c(C)c2CCC(=O)OC)c(CCC(=O)OC)c1C	-55*	4	?	9	-7	-14
CCc1ccc(OC2(C)CCN(Cc3ccc(SC)cc3)C2)cc1 (stereo not given)	.	.	.	-60*	-24	.
COC(=O)c1ccc(NC(=O)c2nn(C)c3c2COc2ccccc2-3)cc1	1	10	.	.	3	-4
COc1ccc(CNC(=O)c2nc(S(=O)(=O)Cc3ccccc3)ncc2Cl)cc1	-37*!	6	?	-97*	-5	-6
O=C(c1cccc(S(=O)(=O)N2CCc3ccccc32)c1)N1CCc2ccccc2C1	-82*	11	1%	-11	-6	.
Cc1nc(NS(=O)(=O)c2ccccc2)sc1C(C)(C)C	-15	5	0%	?	-10	-1
Cc1cccc(N(CC(=O)N/N=C/c2cc([N+](=O)[O-])ccc2Cl)S(C)(=O)=O)c1C	-45*	0	-10%	-28	-4	-1
Cc1ccc(NC(=O)c2sc3ncnc(N(C)C4CCCCC4)c3c2C)cc1	16	6	11%	.	1	-5
COc1ccccc1CNC(=O)CN1C(=O)CCc2cc(S(=O)(=O)N3CCOCC3)ccc21	4	2	.	.	1	0
CCOC(=O)CSc1nc2cc(OC)c(OC)cc2c2nc(-c3ccccc3)nn12	11	0	.	.	-4	5
O=C1NCCc2onc(-c3ccc(Br)cc3)c21	.	.	.	8	-1	.
NS(=O)(=O)c1ccc(CCNCc2ccccc2OCc2ccc(F)cc2)cc1	-40*	41*	?	?	-22	-17
CCN(CC(=O)Nc1c(F)cccc1F)C(=O)Cc1ccc2c(c1)CCC2	-34*	2	0%	7	-5	-2
O=C1CC(Sc2ncccn2)C(=O)N1c1ccccc1 (stereo not given)	4	0	-1%	4	4	-2
O=[S+]([O-])(c1ccc2c(c1)OCCO2)N1CCN([S+](=O)([O-])c2c(F)cc(Br)cc2F)CC1	10	2	.	.	.	4
Cc1cccc(C(=O)NCC(=O)N2CCN(S(=O)(=O)/C=C/c3ccccc3)CC2)c1	-43*	0	-1%	29	0	-4
